Assay results taken from PubChem BioAssay AID720631 (The Scripps Research Institute Molecular Screening Center, 2013).
The other results are listed elsewhere or left out. A number with no mark means an inactive call.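 How the source made its calls: active means inhibition above the mean of compounds lying within the control limits plus 3 SD (cut at about 16% in these data); inactive means the rest.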

Molecular target: Fibrinogen beta chain (Homo sapiens) (UniProt P02675)
Test: Tn6 displacement from DD(E) complex – biochemical, fluorescence polarization, human fibrin, Tn6 probe, confirmation (AID 720631);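 further: 0% = plate median of compound wells and 100% = inhibitor peptide control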
Conditions: FP displacement of TRITC-Tn6 peptide from DD(E); at 8.3 µM; stronger effect = higher value

Sequence of Fibrinogen beta chain (Homo sapiens) (P02675 whole entry, looked up): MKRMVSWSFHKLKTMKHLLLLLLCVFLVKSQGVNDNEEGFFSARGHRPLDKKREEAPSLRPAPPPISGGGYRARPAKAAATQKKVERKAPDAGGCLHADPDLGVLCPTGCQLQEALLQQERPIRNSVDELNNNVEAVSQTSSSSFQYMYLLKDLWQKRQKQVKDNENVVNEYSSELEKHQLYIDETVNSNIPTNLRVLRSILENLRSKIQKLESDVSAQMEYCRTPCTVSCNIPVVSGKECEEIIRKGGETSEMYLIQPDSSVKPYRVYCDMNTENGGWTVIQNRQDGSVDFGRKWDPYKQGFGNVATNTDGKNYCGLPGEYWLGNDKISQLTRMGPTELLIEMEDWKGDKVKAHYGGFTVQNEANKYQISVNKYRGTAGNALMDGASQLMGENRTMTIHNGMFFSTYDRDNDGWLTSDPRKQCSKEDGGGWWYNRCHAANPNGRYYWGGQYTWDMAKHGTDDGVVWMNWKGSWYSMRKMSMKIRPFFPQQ

SMILES | inhibition
COc1ccc2c(c1O)-c1cccc3c1[C@@H](C2)N(C)CC3 | -8.1%
Cc1cc(N2CCNC[C@@H]2C)ccc1N1CC[C@H](O)C1 | 2.65%
